Test results from PubChem BioAssay (NCATS).
Results filed as inconclusive are left out. Calls of active or inactive are those of the source. Unless noted, calls come from the whole dose curve.

Each compound was assayed against Glucocorticoid receptor (Homo sapiens) (UniProt P04150) (assay: GR-EFC Redistribution (AID 451; note: potency is the fitted concentration of half-maximal effect)). Settings: CHO-K1 GR-EFC translocation, beta-gal luminescence, 2 h.
Procedure, shortened: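 CHO-K1 cells expressing nuclear EA and GR-ED fragments of b-gal; compounds titrated up to 46 uM final, 2 h at 37 C. GR nuclear translocation read as complemented b-gal luminescence after 1 h RT detection.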

Glucocorticoid receptor (Homo sapiens), sequence (P04150 whole entry, looked up, the tested form may be a part): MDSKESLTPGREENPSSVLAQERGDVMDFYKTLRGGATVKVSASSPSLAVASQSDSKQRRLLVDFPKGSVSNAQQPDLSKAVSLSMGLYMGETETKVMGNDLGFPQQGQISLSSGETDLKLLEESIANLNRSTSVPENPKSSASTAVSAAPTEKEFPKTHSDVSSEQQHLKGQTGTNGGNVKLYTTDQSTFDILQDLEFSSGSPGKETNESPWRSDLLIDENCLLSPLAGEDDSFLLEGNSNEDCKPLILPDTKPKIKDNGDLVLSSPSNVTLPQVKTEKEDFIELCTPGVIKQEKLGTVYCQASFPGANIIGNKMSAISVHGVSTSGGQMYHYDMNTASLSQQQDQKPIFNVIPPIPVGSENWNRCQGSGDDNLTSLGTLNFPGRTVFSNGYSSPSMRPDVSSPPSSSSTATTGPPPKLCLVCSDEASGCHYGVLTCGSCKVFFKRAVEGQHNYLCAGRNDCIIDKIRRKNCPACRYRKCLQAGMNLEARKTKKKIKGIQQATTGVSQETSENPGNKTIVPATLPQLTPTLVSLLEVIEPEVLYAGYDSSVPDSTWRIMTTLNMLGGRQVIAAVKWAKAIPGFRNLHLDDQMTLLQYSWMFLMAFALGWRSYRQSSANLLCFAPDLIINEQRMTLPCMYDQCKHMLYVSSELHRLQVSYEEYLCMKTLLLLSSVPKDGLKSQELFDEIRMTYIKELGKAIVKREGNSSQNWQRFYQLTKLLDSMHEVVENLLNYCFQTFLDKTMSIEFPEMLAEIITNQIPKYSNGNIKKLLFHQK

Potency, inactive:
Cc1noc(C)c1-c1nc(N2CCOCC2)c2ccccc2n1 > 46 µM, Cc1noc(C)c1C(=O)N1CCC2(CCCN(C(=O)Nc3ccccc3)C2)CC1 > 46 µM, CNc1nc(-c2ccccc2C(F)(F)F)nc2ccccc12 > 46 µM, COc1ccc(Oc2ncc3nc(-c4ccc(F)cc4)c(=O)n(C)c3n2)cc1 > 46 µM, O=C(Nc1cccc(F)c1)N1CC2(CCN(C(=O)c3cccc(F)c3)CC2)C1 > 46 µM, O=C(c1ccncc1)N1CCC2(CCN(Cc3ccccc3)CC2)CC1 > 46 µM, Cc1cnc(CNc2ncnc3ccc(-c4ccccc4CN(C)C)cc23)cn1 > 46 µM, CC(=O)N1CCC[C@@]2(CCN(C(=O)Nc3cccc(C#N)c3)C2)C1 > 46 µM, COCC(=O)N1CCC2(CCN(Cc3ccc(C#N)cc3)CC2)CC1 > 46 µM, Cn1cccc1C(=O)N1CCC2(CCCN(Cc3ccncc3)C2)CC1 > 46 µM, CC(=O)N1CCC[C@@]2(CCN(Cc3nccs3)C2)C1 > 46 µM, CS(=O)(=O)Nc1cccc(-c2nc(NCCN3CCOCC3)c3ccccc3n2)c1 > 46 µM, Cc1nc2cnc(N3CCNCC3)nc2n(CCC#N)c1=O > 46 µM, CNc1ncnc2ccc(-c3cccc(NS(C)(=O)=O)c3)cc12 > 46 µM, N#Cc1cccc(NC(=O)N2CC[C@@]3(CCCN(C(=O)c4ccco4)C3)C2)c1 > 46 µM, CC(=O)NCCNc1nc(-c2ccc(N(C)C)cc2)nc2ccccc12 > 46 µM, FC(F)(F)c1ccccc1-c1nccc(NCc2ccccc2)n1 > 46 µM, O=C(c1csnn1)N1CCC2(CCN(Cc3ccccc3)CC2)CC1 > 46 µM, Cc1cnc(CNc2nc(-c3ccc(N(C)C)cc3)nc3ccccc23)cn1 > 46 µM, Cn1cc(C(F)(F)F)nc1-c1ccc(OC[C@@H](O)CNCCOc2ccc(O)c(C(N)=O)c2)cc1 > 46 µM, CN(C)c1ccc(-c2nc(N(C)C)c3ccccc3n2)cc1 > 46 µM, O=C(c1ccncc1)N1CCC2(CC1)CCN(c1ccncc1)CC2 > 46 µM, CC(=O)NCCNc1ncncc1-c1ccccc1C(F)(F)F > 46 µM, O=C(c1ccco1)N1CCC[C@@]2(CCN(c3ccccn3)C2)C1 > 46 µM, O=C(Nc1cccc(F)c1)N1CC2(CCN(C(=O)c3cnccn3)CC2)C1 > 46 µM, O=C(c1ccncc1)N1CCC2(CCN(Cc3nccs3)CC2)CC1 > 46 µM, Cc1noc(C)c1C(=O)N1CCC2(CC1)CN(c1ccccn1)C2 > 46 µM, Cc1cnc(CNc2cc(-c3ccoc3)ncn2)cn1 > 46 µM, COCCNc1nc(-c2ccccc2C)nc2ccccc12 > 46 µM, O=C(c1ccco1)N1CCC[C@@]2(CCN(C(c3ccccc3)c3ccccc3)C2)C1 > 46 µM, COc1ccc(C(=O)N2CCC[C@@]3(CCN(C(=O)NC(C)C)C3)C2)cc1 > 46 µM, O=C(c1cc(C(F)(F)F)cc(C(F)(F)F)c1)N1CCC2(CC1)CN(c1ccncc1)C2 > 46 µM, Cc1cccc(CNc2ncnc3ccc(-c4c(C)noc4C)cc23)c1 > 46 µM, Cn1cccc1C(=O)N1CCC2(CCCN(c3ccncc3)C2)CC1 > 46 µM, COc1ccc(NC(=O)N2CC3(CCN(C(=O)c4csnn4)CC3)C2)cc1 > 46 µM, COc1ccc2[nH]cc(CCNc3ccnc(-c4cccc(NS(C)(=O)=O)c4)n3)c2c1 > 46 µM, O=C(c1ccncc1)N1CCC[C@@]2(CCN(Cc3ccncc3)C2)C1 > 46 µM, COc1ccc(CNc2cc(-c3ccccc3CN(C)C)ncn2)c(OC)c1 > 46 µM, O=C(c1ccncc1)N1CCC2(CC1)CCN(c1ccc(-c3ccccc3)cc1)CC2 > 46 µM, COc1ccc(CNc2nc(-c3ccoc3)nc3ccccc23)c(OC)c1 > 46 µM

Each compound was assayed against Mitogen-activated protein kinase 10 (Mus musculus) (UniProt Q61831) (assay: JNK3 AlphaScreen Assay (AID 530; active = well fitted curve in either direction with a large enough effect, not every such curve was filed as active;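 note: kinase came from lysate of stimulated human HepG2 cells; signal reports phosphorylation of biotinylated GST-cJun 1-79 at Ser73 with 10 µM ATP; % is set by controls: 0 for no effect and ±100 for the full control effect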)). Settings: JNK3 lysate, c-Jun phosphorylation; series mostly up to 57.1 µM; activity change, negative = inhibition: at the top concentration.
Procedure, shortened: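 Activity was read by AlphaScreen after JNK3-containing HepG2 lysate (cytokine pre-activated) phosphorylated biotinylated GST-cJun with 10 uM ATP at room temperature. Phospho-Ser73 cJun antibody with Protein-A acceptor beads provided detection.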

Activity change, negative = inhibition, inactive:
Cc1noc(C)c1-c1nc(N2CCOCC2)c2ccccc2n1 0.858%, Cc1noc(C)c1C(=O)N1CCC2(CCCN(C(=O)Nc3ccccc3)C2)CC1 2.39%, CNc1nc(-c2ccccc2C(F)(F)F)nc2ccccc12 11.9%, COc1ccc(Oc2ncc3nc(-c4ccc(F)cc4)c(=O)n(C)c3n2)cc1 -2.11%, O=C(Nc1cccc(F)c1)N1CC2(CCN(C(=O)c3cccc(F)c3)CC2)C1 0.62%, O=C(c1ccncc1)N1CCC2(CCN(Cc3ccccc3)CC2)CC1 6.09%, CC(=O)N1CCC[C@@]2(CCN(C(=O)Nc3cccc(C#N)c3)C2)C1 -1.69%, COCC(=O)N1CCC2(CCN(Cc3ccc(C#N)cc3)CC2)CC1 1.3%, Cn1cccc1C(=O)N1CCC2(CCCN(Cc3ccncc3)C2)CC1 -7.25%, CC(=O)N1CCC[C@@]2(CCN(Cc3nccs3)C2)C1 -3.76%, CS(=O)(=O)Nc1cccc(-c2nc(NCCN3CCOCC3)c3ccccc3n2)c1 6.52%, Cc1nc2cnc(N3CCNCC3)nc2n(CCC#N)c1=O -0.861%, CNc1ncnc2ccc(-c3cccc(NS(C)(=O)=O)c3)cc12 -8.14%, N#Cc1cccc(NC(=O)N2CC[C@@]3(CCCN(C(=O)c4ccco4)C3)C2)c1 -1.65%, CC(=O)NCCNc1nc(-c2ccc(N(C)C)cc2)nc2ccccc12 -2.7%, FC(F)(F)c1ccccc1-c1nccc(NCc2ccccc2)n1 6.42%, O=C(c1csnn1)N1CCC2(CCN(Cc3ccccc3)CC2)CC1 2.49%, Cc1cnc(CNc2nc(-c3ccc(N(C)C)cc3)nc3ccccc23)cn1 -8.57%, CN(C)c1ccc(-c2nc(N(C)C)c3ccccc3n2)cc1 4.97%, O=C(c1ccncc1)N1CCC2(CC1)CCN(c1ccncc1)CC2 3.75%, CC(=O)NCCNc1ncncc1-c1ccccc1C(F)(F)F -4.08%, O=C(c1ccco1)N1CCC[C@@]2(CCN(c3ccccn3)C2)C1 -6.76%, O=C(Nc1cccc(F)c1)N1CC2(CCN(C(=O)c3cnccn3)CC2)C1 0.949%, Cc1noc(C)c1C(=O)N1CCC2(CC1)CN(c1ccccn1)C2 -24.4%, Cc1cnc(CNc2cc(-c3ccoc3)ncn2)cn1 -7.26%, COCCNc1nc(-c2ccccc2C)nc2ccccc12 -1.35%, O=C(c1ccco1)N1CCC[C@@]2(CCN(C(c3ccccc3)c3ccccc3)C2)C1 -6.79%, COc1ccc(C(=O)N2CCC[C@@]3(CCN(C(=O)NC(C)C)C3)C2)cc1 4.05%, Cc1cccc(CNc2ncnc3ccc(-c4c(C)noc4C)cc23)c1 -3.1%, Cn1cccc1C(=O)N1CCC2(CCCN(c3ccncc3)C2)CC1 0.879%, COc1ccc(NC(=O)N2CC3(CCN(C(=O)c4csnn4)CC3)C2)cc1 3.6%, COc1ccc2[nH]cc(CCNc3ccnc(-c4cccc(NS(C)(=O)=O)c4)n3)c2c1 -10.1%, O=C(c1ccncc1)N1CCC[C@@]2(CCN(Cc3ccncc3)C2)C1 -4.26%, COc1ccc(CNc2cc(-c3ccccc3CN(C)C)ncn2)c(OC)c1 -1.67%, O=C(c1ccncc1)N1CCC2(CC1)CCN(c1ccc(-c3ccccc3)cc1)CC2 -7.57%, COc1ccc(CNc2nc(-c3ccoc3)nc3ccccc23)c(OC)c1 -9.07%

Potency, inactive:
Cn1cc(C(F)(F)F)nc1-c1ccc(OC[C@@H](O)CNCCOc2ccc(O)c(C(N)=O)c2)cc1
